Data on 40 compounds can be found in PubChem BioAssay (NCI).

“And” between values parts separate entries of the source, which are not always exact repeats. Equal entries are not always repeated. The panel holds about 83,000 compounds, 20% with a hit somewhere; the sample as a whole holds those more often.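 Cells were grown in 96-well plates and exposed to the test compound at a single concentration for 48 hours; results are reported as percent growth, with values below 10 considered active.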 The source made the active and inactive calls.

This assay has as its system MDA-MB-468 breast. Put plainly: NCI-60 one-dose screen, 48 h (100 = growth as untreated, 0 = no growth, -100 = all killed). To be noted: 10 µM unless noted.
As for `O=C(Cc1ccccc1)C(F)(F)F`, the growth is 111% (inactive).

Regarding `CC1(C)[C@@H](OC(=O)CCC(=O)O)CC[C@]2(C)[C@H]3C(=O)C=C4[C@@H]5C[C@@](C)(C(=O)O)CC[C@]5(C)CC[C@@]4(C)[C@]3(C)CC[C@@H]12`, the growth is -0.77% (active).

Take `COc1ccc(Oc2nc(Nc3ccc(N4CCOCC4)nc3)ncc2NC(=O)c2cc(OC)cc(OC)c2)cc1`: the growth is 82.1% (inactive).

As for `CC1CC(O)CC(C)(C)C1` (stereo not given), the growth was 108% (inactive).

Turning to `O=C1Nc2cc(Cl)ccc2/C1=C\c1ccc(OCc2ccc([N+](=O)[O-])cc2)cc1`, the growth is 52% (inactive).

Consider `CN(C)CC/C=C1\c2ccccc2Sc2ccc(Cl)cc21`, for which the growth is 8.92% (active).

Turning to `O=C(c1cc(-c2ccc(Cl)cc2)nc2ccccc12)N1N=C(c2ccccc2)CC1c1cc(-c2ccccc2)nn1-c1ccccc1` (stereo not given), the growth is 89.6% (inactive).

`O=C(Nc1ccc(Cl)c(Cl)c1)Nc1ccc(Cl)c(Cl)c1`: the growth was -78.5% (active) and 10.4% (inactive).

On to `O=C1NC(=O)C(c2ccccc2)O1` (stereo not given), for which the growth was 106% (inactive).

Take `C#CCOc1ccc(C2=NN(C)C3N=C(Cl)c4ncn(C)c4N23)cc1OCC#C` (stereo not given): the growth is 86.3% (inactive).

As to `NC(CO)(CO)c1ccccc1`, the growth was 79.9% (inactive).

With `COC1=C(OC)C(=O)c2ccccc2C1=O`, the growth was -34% (active).

`Cc1cc2c(cc1[N+](=O)[O-])NC(CNC(C)C)CC2` (stereo not given): the growth was 83.3% (inactive).

As for `O=S(=O)(c1ccc(OCCO)cc1)c1ccc(OCCO)cc1`, the growth is 101% (inactive).

`COc1ncc(F)c(OC)n1`: the growth was 98.7% (inactive).

`NS(=O)(=O)c1ccc(C(=O)NN2C(=O)c3c(Br)c(Br)c(Br)c(Br)c3C2=O)cc1`: the growth was 111% (inactive).

Turning to `Nc1cc2ccccc2c(O)c1O`, the growth was -3.32% (active).

On to `COc1ccc2nc(-c3ccc(Cl)cc3)cc(-c3nnc(SCC(=O)Nc4ccc(C(C)=O)cc4)n3-c3ccccc3)c2c1`, for which the growth was 91.2% (inactive).

On to `CCOC(=O)/C(F)=C/C1CC1CCc1cccc(C(F)(F)F)c1` (stereo not given), for which the growth was 109% (inactive).

Regarding `N=c1c(S(=O)(=O)c2ccccc2)cc2c(=O)n3ccccc3nc2n1C1CCCC1`, the growth was 88.1% (inactive).

`O=C(NCOC(O)C(Cl)(Cl)Cl)NCOC(O)C(Cl)(Cl)Cl` (stereo not given): the growth was 106% (inactive).

As to `C[C@]12CC[C@@H]3c4ccc(O)c([N+](=O)[O-])c4CC[C@H]3[C@@H]1CC[C@@H]2NS(=O)(=O)c1cccc(Br)c1`, the growth is 39.8% (inactive).

`O=C(/C=C/c1ccccc1)Nc1ncc(Cc2ccccc2Cl)s1`: the growth was 8.79% (active).

For `COc1ccc(-c2nc(SC(C)C)nc(NNC(N)=S)c2C#N)cc1`, the growth is 21.2% (inactive).

As to `CCN(CC)CCOC(COc1cc(C)cc(C)c1)COc1cc(C)cc(C)c1`, the growth was 9.41% (active).

Regarding `COC(=O)Nc1nc2ccc(C(=O)c3ccccc3)cc2[nH]1`, the growth is -13.7% (active).

Turning to `COc1cccc(-c2nnc(N)o2)c1`, the growth was 90.3% (inactive).

Regarding `Cc1nc2sc(C(=O)Nc3cccc4ccccc34)c(N)c2cc1C(C)O` (stereo not given), the growth is 25.3% (inactive).

As for `Cc1ccc(CSC2=C(Cl)CN(c3ccc(Cl)cc3)C2=O)cc1`, the growth was 83.4% (inactive).

Take `CCOC(=O)c1c(NC(=O)c2ccccc2)sc2c3c(ccc12)OCN(C)C3`: the growth is -73.7% (active).

In the case of `CC1(C)CC(OCCCC[P+](c2ccccc2)(c2ccccc2)c2ccccc2)CC(C)(C)N1O`, the growth is -44.2% (active).

As to `COc1cc(-c2nc(SCCC(C)C)nc(Nc3ccc(S(N)(=O)=O)cc3)c2C#N)cc(OC)c1OC`, the growth is 42.8% (inactive).

Take `COc1ccc(-c2conc2-c2ccccc2)cc1`: the growth is -4.68% (active).

Consider `OC(CNc1ccnc2cc(Cl)ccc12)CNc1ccnc2cc(Cl)ccc12`, for which the growth is -67.9% (active).

Consider `O=C1c2cccnc2C(=O)c2c1c(C(=O)OCCCN1CCOCC1)c1ccccn21`, for which the growth is 4.71% (active).

With `Cc1ccc2c(c1)c1nc3cc(C)c(C)cc3nc1n2CCN(C)C`, the growth was -2.86% (active).

As for `Cc1ccc(C(=O)c2ccc(C)cc2)cc1`, the growth is 91% (inactive).

On to `O=C(CCCCCCN1CC(=O)N2[C@H](c3cc(Br)cs3)c3[nH]c4ccccc4c3C[C@H]2C1=O)NO`, for which the growth is 44.7% (inactive).

With `Cc1ccc2nc(-c3ccc(-n4on4-c4ccc(/C=C/c5ccc(-n6on6-c6ccc(-c7nc8ccc(C)cc8s7)cc6)cc5S(=O)(=O)O)c(S(=O)(=O)O)c4)cc3)sc2c1`, the growth is 114% (inactive).

For the compound `CCOC(=O)c1c(C)nc2ccccc2c1/C=C/c1ccc(OC)cc1`, the growth was 20.6% (inactive).
